Screens (PubChem)
ADAM17 inh: ADAM17 inhibitors, primary screen, biochemical, QFRET | recombinant ADAM17, EDANS/DABCYL FRET peptide cleavage | inhibition, % at 6.95 µM | actives 0.83% (n = 370,000) | AID 720648, 2013;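 active means inhibition above the mean of compounds lying between control limits plus 3 SD, set per campaign, cut at about 8.5% in these data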
PLC-beta3 inh: human PLC-beta3 inhibitors, primary screen, biochemical, fluorescence. Purified PLC-beta3, fluorogenic substrate. inhibition, % at 12.2 µM. actives 0.18% (n = 370,000). AID 720704, 2013; in the data active means inhibition above about 11%
proKLK7 act: proKLK7 zymogen activators, primary screen, biochemical, fluorescence intensity; activation, % at 7 µM; Kallikrein-7 (Homo sapiens), P49862; AID 652039, 2013; actives 0.9% (n = 370,000); purified proKLK7, EDANS-DABCYL substrate fluorescence; 100% is mature enzyme control, 0% vehicle;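 active means activation above the mean of all tested compounds plus 3 SD, computed per campaign excluding outliers beyond control limits, cut at about 13% in these data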
PLC-gamma1 inh: PLC-gamma1 enzyme inhibitors, primary screen, biochemical, fluorescence, purified enzyme. 1-phosphatidylinositol 4,5-bisphosphate phosphodiesterase gamma-1 (Homo sapiens), P19174. fluorogenic substrate. inhibition, % at 12.2 µM. actives 0.84% (n = 370,000). AID 720700, 2013; in the data active means inhibition above about 9.5%
ADAM10 inh: human ADAM10 inhibitors, primary screen, biochemical, QFRET, HTS; recombinant ADAM10, EDANS/DABCYL FRET peptide cleavage, 3 h; actives 0.62% (n = 370,000); inhibition, % at 7 µM;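 active means inhibition above a per-campaign cutoff equal to the mean of compounds falling between control-based bounds plus 3 SD, cut at about 20% in these data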
Target sequence (O14672 214-748 limits assumed): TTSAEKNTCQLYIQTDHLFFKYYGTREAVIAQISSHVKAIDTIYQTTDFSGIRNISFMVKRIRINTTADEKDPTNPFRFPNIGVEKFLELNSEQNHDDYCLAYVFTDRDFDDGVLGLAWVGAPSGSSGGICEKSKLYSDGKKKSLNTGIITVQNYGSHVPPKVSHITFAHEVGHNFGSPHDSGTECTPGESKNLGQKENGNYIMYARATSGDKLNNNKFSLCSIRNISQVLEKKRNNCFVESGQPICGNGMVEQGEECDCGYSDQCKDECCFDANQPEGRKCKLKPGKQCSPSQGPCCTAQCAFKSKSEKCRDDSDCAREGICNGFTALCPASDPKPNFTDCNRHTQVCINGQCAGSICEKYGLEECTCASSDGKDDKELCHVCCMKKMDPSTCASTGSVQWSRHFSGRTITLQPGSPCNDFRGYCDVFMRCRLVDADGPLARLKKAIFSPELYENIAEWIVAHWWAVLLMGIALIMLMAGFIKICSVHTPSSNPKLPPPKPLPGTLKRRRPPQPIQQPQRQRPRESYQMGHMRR
sPLA2-III inh: human group III sPLA2 inhibitors, primary screen, biochemical, QFRET, BODIPY PC-A2 liposome substrate. Group 3 secretory phospholipase A2 (Homo sapiens), Q9NZ20. QFRET BODIPY PC-A2 liposome hydrolysis, fluorescence. inhibition, % at 12.2 µM. actives 0.56% (n = 370,000). AID 743126, 2013;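 active means inhibition above mean plus 3 SD of compounds lying within the high and low control bounds, cut at about 19% in these data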
ADAM10 confirm: human ADAM10 inhibitors, confirmation, biochemical, QFRET, triplicate. AID 743208, 2013. actives 1% (n = 2,100). ADAM10 QFRET peptide cleavage, EDANS fluorescence. inhibition, % at 6.95 µM. shares compounds with ADAM10 inh;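 active means inhibition above about 20% chosen separately for each screening run, limit read from the data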
ADAM17 ctr: ADAM17 inhibitors, counter-screen for ADAM10 exosite inhibitor project, biochemical, QFRET, high throughput. inhibition, % at 6.95 µM. AID 743214, 2013. shares compounds with ADAM10 inh. ADAM17 QFRET peptide cleavage, EDANS fluorescence. actives 0.5% (n = 2,100);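 active means mean triplicate inhibition above the solvent-only control wells' mean plus 3 SD, cut at about 12% in these data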
Large screens that a line does not name were inactive (follow-up assays come after a bar, where shown); ! = not active in a repeat. Compounds with a hit are over-represented: about 3.4% of the library has one in this group of screens.

C=CCC[C@H](Cc1ccc(F)cc1)C(=O)OC[C@H](Cc1c[nH]c2ccccc12)NC(=O)[C@H](CC=C)CC(=O)N[C@H](CO)Cc1ccccc1	ADAM10 inh 21 | ADAM10 confirm inactive | ADAM17 ctr inactive
Oc1ccccc1C(Nc1nccs1)c1ccc2cccnc2c1O (stereo unspecified)	ADAM10 inh 20 | ADAM10 confirm inactive | ADAM17 ctr inactive
CN(C)c1ccc(C2Nc3ccccc3C(=O)N2CCCN2CCOCC2)cc1 (stereo unspecified)	none
COc1ccc(S(=O)(=O)N2CCOCC2)cc1C(=O)Nc1ccc(N2CCCCCC2)cc1	ADAM10 inh 20 | ADAM10 confirm inactive | ADAM17 ctr inactive
CC(C)C[C@H](NC(=O)c1[nH]cnc1C(=O)N[C@@H](C)C(=O)OC(C)(C)C)C(=O)OCc1ccccc1	ADAM17 inh 12, ADAM10 inh 21 | ADAM10 confirm inactive | ADAM17 ctr inactive
Nc1cc(C(F)(F)F)cc2c1SCC(=O)N2	none
C=CCNC(=S)N(CC)c1cccc2ccccc12	none
COc1ccc(CNC(=O)O[C@@H]2C[C@H]3C(=O)N(c4ccccc4)C(=O)[C@H]3[C@@]3(CN(S(=O)(=O)c4ccc(C)cc4)C[C@H]3C)[C@@H]2O)cc1OC	ADAM10 inh 20 | ADAM10 confirm inactive | ADAM17 ctr inactive
Cc1ccc(OCCNC(=O)c2cccc(S(=O)(=O)NCc3ccccc3)c2)cc1	ADAM10 inh 20.6 | ADAM10 confirm inactive | ADAM17 ctr inactive
C=CCC[C@@H](Cc1ccc(F)cc1)C(=O)OC[C@@H](NC(=O)[C@@H](CC=C)CC(=O)N[C@@H](CO)Cc1ccccc1)C(C)(C)C	ADAM10 inh 21 | ADAM10 confirm inactive | ADAM17 ctr inactive
CCCN(CCC)C(=S)NC(=O)c1ccc(-c2ccccc2)cc1	ADAM10 inh 24 | ADAM10 confirm inactive | ADAM17 ctr inactive
CCc1nc2ccc(C(=O)NCCN3CCOCC3)cn2c1N(CC)CCOC	none
Cc1ccc(CNC(=O)c2cccc3c2C(=O)c2ccc(N4CCCCC4)cc2S3(=O)=O)cc1	ADAM10 inh 20.8 | ADAM10 confirm inactive | ADAM17 ctr inactive
Cc1ccc(-c2cc(C(=O)NN=C/C=C/c3ccco3)[nH]n2)cc1C	ADAM10 inh 20 | ADAM10 confirm inactive | ADAM17 ctr inactive
CC[C@@]12C(=O)N(c3cccc(Br)c3)C(=O)N1[C@H](c1cccc(C)c1)[C@@H]1C(=O)N(Cc3ccccc3)C(=O)[C@@H]12	ADAM10 inh 21 | ADAM10 confirm inactive | ADAM17 ctr inactive
O=C(N/N=C/c1coc2ccccc2c1=O)c1ccccc1	none
COCCNC(=O)C(c1ccc(C)cc1)N(Cc1ccccc1)C(=O)CCC(=O)Nc1ccccn1 (stereo unspecified)	none
O=S(=O)(c1ccc(Br)cc1)N1CCCC1	none
Cc1cccc([C@@H]2[C@@H]3C(=O)N(Cc4ccccc4)C(=O)[C@@H]3[C@]3(Cc4ccccc4)C(=O)N(c4ccccc4)C(=O)N23)c1	ADAM10 inh 22 | ADAM10 confirm inactive | ADAM17 ctr inactive
